# PubChem BioAssay AID504832 (National Center for Advancing Translational Sciences (NCATS), 2011)
# “And” between values parts separate entries of the source, which are not always exact repeats. Equal entries are not always repeated. In all, about 310,000 compounds went through this assay and about 18,000 (5.8%) were called active. Another 22% or so got no clear call; they are omitted. The call rests on the fitted dose curve; in most records, active means well fitted inhibition curve with a large enough effect; inconclusive means small, poorly fitted or top-dose-only effect, or another doubt; inactive means no such curve, though single readings can be large or run the other way. Shown is part of a subset that was picked to be rich in actives. Entries that show only a call come without a potency.
# Assay: Primary qHTS for delayed death inhibitors of the malarial parasite plastid, 48 hour incubation
# Settings: P. falciparum luciferase growth in erythrocytes; series mostly up to 28.7 µM
# Method in brief: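 Luminescence readout; reporter = integrated firefly luciferase in P. falciparum. RBC culture at 2% hematocrit, 0.1% parasitemia final, 37 C/5% CO2; decreased signal taken as growth inhibition.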
# Potency means the concentration at half of the fitted maximal effect.
Structure (SMILES),Potency,"activity change, negative = inhibition"
COc1ccc(-c2cc(C(=O)N(C)CC(=O)Nc3ccccc3Cl)c3ccccc3n2)cc1OC,13.1 µM (active),
CC(C)C(c1nnnn1C1CCCC1)N1CCN(c2ccccc2F)CC1 (centres undefined),inactive,
Nc1ccccc1SCc1cc([N+](=O)[O-])cc2c1OCOC2,inactive,
O=C(CN1CCN(C(=O)C2CCCO2)CC1)Nc1c(Cl)cccc1Cl (centres undefined),inactive,
CCN(CC)CCNCc1ccc(OCc2ccc(Cl)nc2)c(OC)c1,10.4 µM (active),
O=c1onc(-c2cccs2)n1Cc1ccccc1,inactive,
CCCCCCC(O)(CCN1CCCCC1)c1ccccc1 (centres undefined),,11.4% [at 0.00184 µM] (inactive)
Cc1cc(C(=O)CCC(=O)NNC(=O)c2ccccc2O)c(C)s1,inactive,
CCCNC(=O)c1onc(CSc2ccc(F)cc2)c1C(=O)NC(C)C,9.28 µM (active),
CCn1c(=N)c(S(=O)(=O)c2ccc(F)cc2)cc2c(=O)n3ccccc3nc21,inactive,
CCN(CCn1cccn1)Cc1cn[nH]c1-c1ccc(OC)cc1F,inactive,
C/C(=N/NC(=O)c1ccn(C)n1)c1ccncc1,inactive,
CCn1c(C(O)c2cc(OC)ccc2OC)nc2ccccc21 (centres undefined),inactive,
O=C(CCC1CCCN(C(=O)c2ccc(F)c(F)c2)C1)N1CCN(c2ccccn2)CC1 (centres undefined),inactive,
CC(C)c1nc2cc(C(=O)NC(C)c3cnn(C)c3)ccc2o1 (centres undefined),inactive,
Nc1c(N(CCCO)C(=O)C2CCCC2)c(=O)[nH]c(=O)n1Cc1ccccc1,inactive,
Cc1ccc(C(=O)NCC(=O)O)cc1S(=O)(=O)N1CCCCC1,inactive,
CCCCCn1c(=O)[nH]c2cc(C(=O)NCCCN3CCCCC3C)ccc2c1=O (centres undefined),9.28 µM (active),
CCCCN(CCCC)CCC(O)c1cc2c(Cl)cc(Cl)cc2c2cc(C(F)(F)F)ccc12 (centres undefined),3.2 nM (active) and 4.1 nM (active),
COc1ccccc1N(C)S(=O)(=O)c1ccc(Cl)c(C(=O)N2CCC(C(N)=O)CC2)c1,inactive,
CC1Cc2ccccc2N1C(=O)c1cc2sccc2n1Cc1ccccc1 (centres undefined),11.7 µM (active),
COc1ccc(NC(=O)CSc2nc3ccccc3c(=O)n2C)cc1,9.28 µM (active),
Cc1ccc(-c2nn(-c3ccccc3)cc2/C=C2\SC(=S)N(CCCCCC(=O)O)C2=O)o1,4.65 µM (active),
O=C(Cc1cccs1)NCc1cccc(C(F)(F)F)c1,,0.71% [at 0.00184 µM] (inactive)
CCC(=O)Nc1cc(C(F)(F)F)ccc1N1CCCC1,inactive,

Structure (SMILES),Potency,"activity change, negative = inhibition"
Cc1ccc(S(=O)(=O)CC(=O)NC(C)c2ccccc2)cc1 (centres undefined),inactive,
CC1CCCC(NC(=O)c2cc(-c3ccncc3)nc3ccccc23)C1C (centres undefined),inactive,
COc1ccc(C(=O)CCC(=O)Nc2cccnc2)c(OC)c1,inactive,
CC(C)c1ccccc1OCC(O)CN(CC(O)COc1cccc2ccccc12)C(C)C (centres undefined),1.65 µM (active),
CCOc1ccc(CC(=O)NC2CCN(Cc3ccccc3)CC2)cc1,inactive,
O=C(COc1ccc(Cl)cc1)NC(=S)Nc1ccccc1N1CCOCC1,inactive,
CCOc1ccccc1Oc1cn[nH]c1-c1ccc(OC)cc1O,11.7 µM (active),
O=C(CSc1ncccn1)N1CCCC1,inactive,
O=C(c1c(F)cccc1F)N1CCN(c2ncc(Br)cn2)CC1,inactive,
O=C(NC1CCCCCC1)C1CCN(C(=O)c2ccc(Cl)cc2)CC1,inactive,
CCOC(=O)c1[nH]c2c(c1-c1ccccc1)C(=O)CC(c1ccc(Cl)cc1)C2 (centres undefined),inactive,
COc1ccc(C(=O)NC(C)Cn2nc(C)cc2C)cc1OC1CCN(C(C)=O)CC1 (centres undefined),inactive,
COc1cc(SC#N)ccc1N=Cc1c(C)[nH]n(-c2ccc(C)cc2)c1=O,13.1 µM (active),
COc1ccc(-c2csc(NC(=O)CCCc3cccs3)n2)cc1,inactive,
COc1ccc(CNC(=O)C(=O)N2CCC3(CC2)OCCN3S(=O)(=O)c2ccc(C)cc2)cc1,inactive,
Cc1occc1C(=O)NC1CCCN(Cc2ccc(CC(C)C)cc2)C1 (centres undefined),inactive,
Oc1ccc(CN2CCN(c3ncccn3)CC2)cc1,inactive,
CCc1ccc(N(C(=O)c2csnn2)C(C(=O)NC2CCCCC2)c2ccncc2)cc1 (centres undefined),inactive,
C=CCn1c(SCC(=O)NC(=O)Cc2ccccc2)nc2ccccc2c1=O,inactive,
Cc1ccc(S(=O)(=O)N2CCN(C(=O)COC(=O)c3c(C)cc(C)cc3C)CC2)c(C)c1,14.7 µM (active),
CCC/C(=N\O)c1c[nH]c2ccccc12,inactive,
CC(Oc1cc2oc(=O)c3c(c2cc1Cl)CCCC3)C(=O)NCc1ccncc1 (centres undefined),inactive,
O=C(Nc1cc2c3c(c1)CC(=O)N3CCC2)c1ccccc1F,inactive,
S=C(NCCc1ccccc1)Nc1ccccc1,inactive,
Cc1ccc(CCN2CC(C(=O)NCCc3ccccc3)CC2=O)cc1 (centres undefined),inactive,

Structure (SMILES),Potency,"activity change, negative = inhibition"
Cc1nn(-c2ccccc2)c(C)c1NC(=O)COC(=O)Cc1ccccc1,inactive,
CC1CCCCC1NC(=O)c1cc(=O)[nH]c2ccccc12 (centres undefined),inactive,
Cc1ccc(O)c(NC(=O)COc2cc(C)ccc2C)c1,2.94 µM (active),
COCCn1c(Cc2cccn2C)nnc1SCC(=O)Nc1nccs1,inactive,
CCc1ccccc1NC(=O)CCOc1ccccc1,inactive,
CC(CNc1ccc([N+](=O)[O-])c2cccnc12)Nc1c([N+](=O)[O-])cc(C(F)(F)F)cc1[N+](=O)[O-] (centres undefined),10.4 µM (active),
Clc1ccc(CSc2nnc3c(n2)[nH]c2ccccc23)cc1,5.22 µM (active),
CN(C)Cc1ccccc1C1(O)c2ccccc2CSc2ccccc21 (centres undefined),inactive,
Cc1onc(C(=O)Nc2ccc3c(c2)OCO3)c1[N+](=O)[O-],inactive,
COc1ccc(C)cc1N(CC(=O)N1CCCC1)S(=O)(=O)c1ccccc1,inactive,
O=c1c2ccccc2ncn1/N=C/c1ccccc1,inactive,
CCc1nc2cccnc2n1-c1ccc(C(=O)O)cc1,inactive,
Cc1ccc(C(=O)NC2CCN(C(=O)Nc3ccccc3Cl)CC2)cc1,inactive,
CN(CC(=O)Nc1cccc(F)c1)CC(=O)Nc1cccc([N+](=O)[O-])c1,inactive,
CC1CCCN(CC(O)COCc2ccccc2)C1 (centres undefined),inactive,
COc1ccc(/C=C/c2c(-c3cccc(C)c3)oc3ccc(-c4ccc5c(c4)OCO5)cc23)cc1,inactive,
COC(=O)C1=C(C)Nc2ncnn2C1c1cccnc1 (centres undefined),inactive,
Cc1ccc(-n2c(SCC(=O)N/N=C/C=C/c3ccccc3[N+](=O)[O-])nc3ccccc3c2=O)cc1,13.1 µM (active),
COc1cc(NC(=O)c2ccccc2)c(OC)cc1NC(=O)Cc1ccccc1,inactive,
COc1cc(NC(=O)c2cccnc2SC)cc(OC)c1,inactive,
NS(=O)(=O)c1ccc(CCNC(=O)CN2C(=O)c3ccccc3S2(=O)=O)cc1,inactive,
Cc1nnc(NC(=O)c2ccc3nccnc3c2)s1,inactive,
N=c1c2c(-c3ccccc3)c(-c3ccccc3)n(Cc3ccccc3)c2ncn1CCCO,2.33 µM (active),
CCOc1cccc(-c2nnc(SCC(=O)NC3CC3)n2C)c1,inactive,
O=C(NNC(=O)c1cc(S(=O)(=O)N2CCCCC2)ccc1Cl)c1ccccc1O,inactive,

Structure (SMILES),Potency,"activity change, negative = inhibition"
Cc1sc(NC(=O)C2=COCCO2)c(C#N)c1C,inactive,
CCN1C(=O)[C@@H]2[C@@H](c3ccc(-c4ccccc4)cc3)N3CCCC[C@@]3(C(=O)OC)[C@@H]2C1=O,9.28 µM (active),
Clc1ccc(N/N=C/c2cccs2)nn1,inactive,
COc1ccc(CCN(C(=O)COc2ccccc2)c2nc(-c3ccccc3)cs2)cc1OC,10.4 µM (active),
Cc1oc(-c2ccccc2F)nc1CS(=O)CC(=O)NCCN1CCCCC1C (centres undefined),inactive,
CCc1ccc(NC(=O)Cn2nnc(C(=O)NCc3ccc4c(c3)OCO4)c2N)cc1,inactive,
CC1CN(C(=O)COC(=O)c2cccc(NS(=O)(=O)c3ccccc3)c2)CC(C)O1 (centres undefined),inactive,
Cc1ccsc1C(=O)N[C@@H](C)c1nnc2ccccn12,inactive,
C=CCC(NCc1ccco1)c1ccc(OC)cc1 (centres undefined),inactive,
Cc1cccc(C)c1OCCN1CCOCC1,inactive,
COc1ccc(C(=O)NCCn2nc(C)cc2C)cc1OC1CCN(C(C)=O)CC1,inactive,
Cc1ccc(Cn2nnc3c(=O)n(CC(=O)N4CCCCC4)cnc32)cc1,inactive,
CCC(=O)Nc1nnc(S(=O)(=O)N2CCCc3ccccc32)s1,inactive,
Cc1cc(C(=O)N2CCN(c3ccccn3)CC2)c(C)o1,inactive,
COc1ccc(/C=C/C(=O)c2ccc(NS(=O)(=O)c3ccc(C)cc3)cc2)cc1O,14.7 µM (active),
Fc1cc(Br)ccc1NC(=S)Nc1cccnc1,inactive,
Cc1ccc2[nH]c(=O)c(CC(=O)O)c(-c3ccccc3)c2c1,inactive,
CCn1c(=O)c(=O)[nH]c2c(=O)oc3ccc(S(=O)(=O)Nc4ccc(OC)cc4)cc3c21,inactive,
O=C(NCc1ccc(Cl)cc1)C1CCN(S(=O)(=O)c2cccs2)CC1,inactive,
CN(C(=O)c1cccc([N+](=O)[O-])c1)c1ccccc1C(=O)NCc1ccccc1,inactive,
COC(=O)c1ccc(NS(=O)(=O)c2cc3c4c(c2)C(C)C(=O)N4CCC3)cc1 (centres undefined),inactive,
COc1ccc2oc(C(=O)NCc3ccco3)c(C)c2c1,inactive,
O=C(NCC(=O)N1CCN(c2ncc(C(F)(F)F)cc2Cl)CC1)c1ccc(Br)o1,inactive,
O=c1cc(Cl)c2ccccc2n1-c1ccccc1,,-0.654% [at 0.00184 µM] (inactive)
